Measured values from PubChem BioAssay AID372 (MTDP, 2006).
Hit rate of the full screen: of about 100,000 compounds, about 770 (0.77%) were called active. Only a selection was taken, and actives are over-represented in it overall. Unmarked numbers belong to inactive results. No stated cut-off is given here; in the data, active means inhibition above about 50%; inactive means the rest.

The molecules below were run against Gag-Pol polyprotein (Human immunodeficiency virus type 1 group M subtype B (isolate HXB2)) (UniProt P04585) (assay: RNase H inhibition, HIV 1 Gag Pol polyprotein, FRET biochemical assay, screening (AID 372)). Conditions: HIV-1 RT RNase H, FRET RNA/DNA substrate fluorescence; at 10 µM; active compounds read high.

Row | Structure (SMILES) | inhibition
1 | O=C(/C=C/c1ccco1)Nc1ccc2nn(-c3ccccc3)nc2c1 | 24%
2 | Cc1ccc(OCCn2c(=S)[nH]c3ccccc32)cc1 | 61% (active)
3 | CCOC(=O)c1c(NC(=O)c2ccc3c(c2)OCCO3)sc2c1CCCC2 | 5%
4 | O=C(Nc1nnc(-c2cccc([N+](=O)[O-])c2)s1)Nc1ccc(Cl)cc1Cl | 43%
5 | COc1ccc(C=NN2CCN(Cc3ccccc3Cl)CC2)c(OC)c1 | 6%
6 | O=C1NC(=O)N(Cc2ccco2)C(=O)/C1=C\c1cn(Cc2cccc(F)c2)c2ccccc12 | 57% (active)
7 | N#C/C(=C\c1cc(Br)c(O)c(Br)c1)C(=O)Nc1ccccc1Br | 14%
8 | CC1=NN(c2ccc(S(N)(=O)=O)cc2)C(=O)/C1=C\c1ccc(-c2ccc(Cl)c(C(=O)OC(C)C)c2)o1 | 59% (active)
9 | COc1ccc(-c2cc(C(=O)Nc3cccc(Cl)c3)c3ccccc3n2)cc1OC | 14%
10 | O=C(NNc1ccc([N+](=O)[O-])cc1)c1ccc([N+](=O)[O-])cc1 | 5%
11 | Cc1cccc(-n2c(C)cc(/C=N/NC(N)=O)c2C)c1 | 29%
12 | COc1ccc(C(=O)Nc2ccc(Cc3ccncc3)cc2)cc1OC | 6%
13 | COc1ccc(N2C(=O)/C(=C/c3cn(Cc4ccccc4)c4ccccc34)C(=O)NC2=S)cc1 | 15%
14 | COc1cc2ccccc2cc1C(=O)Nc1ccc2c(c1)C(=O)c1ccccc1C2=O | 38%
15 | N#C/C(=C/Nc1cc(Cl)cc(Cl)c1)c1nc(-c2ccc3c(c2)OCO3)cs1 | 39%
16 | COc1ccc(/C=C\C(=O)Nc2ccc3oc(-c4cccnc4)nc3c2)cc1 | 7%
17 | O=C1CC(SC(=NCc2ccc3c(c2)OCO3)Nc2ccccc2)C(=O)N1 (configuration not stated) | 0%
18 | COc1cc(OC)cc(C(=O)Nc2ccc3oc(-c4ccc(Cl)c(Cl)c4)nc3c2)c1 | 56% (active)
19 | COc1cccc2cc(C(C)=O)c(=O)oc12 | 3%
20 | O=C1/C(=C\c2ccc(-c3ccc([N+](=O)[O-])cc3)o2)SC(=S)N1c1ccc(O)cc1 | 52% (active)
21 | Cc1ccc2c(c1)N(C(=O)CN1C(=O)c3ccccc3C1=O)C(C)(C)c1ssc(=S)c1-2 | 10%
22 | O=C(Nc1ccc(O)cc1)c1ccc2c(c1)C(=O)N(c1cccc(N3C(=O)c4ccc(C(=O)Nc5ccc(O)cc5)cc4C3=O)n1)C2=O | 54% (active)
23 | CN1CCN(/N=C/c2ccc([N+](=O)[O-])s2)CC1 | 6%
24 | Cc1ccc(-c2n[nH]c(=S)n2N=Cc2ccc(Cl)c(Cl)c2)cc1 | 18%
25 | OC(COc1ccccc1Cl)Cn1cnc2ccccc21 (configuration not stated) | 5%
26 | O=C(c1ccc(Cl)cc1)c1ccc(N2CCOCC2)c([N+](=O)[O-])c1 | 16%

Row | Structure (SMILES) | inhibition
27 | O=C(Nc1ccc(NC(=O)c2cc([N+](=O)[O-])cc([N+](=O)[O-])c2)cc1)c1cccc(Br)c1 | 12%
28 | Cc1c(N2C(=O)S/C(=C\c3ccccc3)C2=O)c(=O)n(-c2ccccc2)n1C | 0%
29 | O=c1c(-c2ccccc2Cl)coc2c(O)c(O)ccc12 | 55% (active)
30 | O=C1S/C(=C/c2ccc(O)c(O)c2)C(=O)N1c1ccccc1 | 60% (active)
31 | COc1cc(C=O)ccc1OCCCCOc1cccc(Oc2ccccc2)c1 | 44%
32 | CCOc1ccc(C(=O)NCc2ccco2)cc1Br | 5%
33 | COc1cccc(N2C(=O)/C(=C/c3cccc(O)c3)SC2=S)c1 | 29%
34 | Cc1ccccc1OCCOc1ccc(Br)cc1/C=C1\SC(N)=NC1=O | 33%
35 | O=C(Nc1ccc(I)cc1Cl)c1ccccc1Cl | 37%
36 | Cc1ccc2cccc(OS(=O)(=O)c3ccccc3C)c2n1 | 58% (active)
37 | O=C1NC(=S)N(c2ccc(Cl)cc2)C(=O)/C1=C/c1ccc(-c2ccc(F)cc2)o1 | 25%
38 | CCOC(=O)c1cnn2c(C(F)(F)F)c3c(nc12)-c1ccccc1CC3 | 7%
39 | Cc1ccc(O)c(/C=N/n2c(-c3ccccc3)n[nH]c2=S)c1 | 13%
40 | CC(=O)Nc1ccc(NC(=O)c2cc(Cl)ccc2Cl)cc1 | 6%
41 | COc1cccc(OCCCOc2ccccc2[N+](=O)[O-])c1 | 14%
42 | Cc1ccccc1NCC(=O)N/N=C\c1c(Br)cc(Br)c(O)c1Br | 16%
43 | O=C(Nc1cccc(-c2nc3cc(Cl)ccc3o2)c1)c1cccc(F)c1 | 21%
44 | COc1cc(/C=C2/C(=O)NN(c3ccc(Cl)cc3)C2=O)ccc1O | 23%
45 | CC(C)(C)c1cc(CCC(=O)NCCNC(=O)C(=O)NCCNC(=O)CCc2cc(C(C)(C)C)c(O)c(C(C)(C)C)c2)cc(C(C)(C)C)c1O | 55% (active)
46 | CC1CCN(C2(O)C(=O)Nc3ccc(Br)cc32)CC1 (configuration not stated) | 14%
47 | Cc1cc2c(cc1C)CN(c1cccc(C(=O)N/N=C/c3ccco3)c1)C2 | 21%
48 | O=C(O)c1ccc(C(=O)Nc2ccccc2Oc2ccccc2)c(C(=O)O)c1 | 6%
49 | CCc1cc2c(=O)n(N)c(CCC(=O)O)nc2s1 | 6%
50 | COc1ccc(OC)c(NC(=O)CN(c2ccc(C(C)C)cc2)S(=O)(=O)c2ccccc2)c1 | 8%
51 | CCC1CCc2c(sc(N)c2C#N)C1 (configuration not stated) | 18%
52 | CCOC(=O)c1c(NC(=O)Cc2ccc(Cl)cc2)sc(C(=O)Nc2ccccc2OC)c1C | 0%

Row | Structure (SMILES) | inhibition
53 | Cc1cc2nn(-c3ccc(Cl)cc3)nc2cc1NC(=O)c1ccccc1C | 36%
54 | CN1C(=O)NC(=O)/C(=C/c2ccc(-c3cc([N+](=O)[O-])ccc3Cl)o2)C1=O | 20%
55 | O=C1C2C3C=CC(C3)C2C(=O)N1/N=C/c1ccccc1I (configuration not stated) | 0%
56 | CCOc1ccc(NC(=O)CN(c2ccc(C)c(Cl)c2)S(C)(=O)=O)cc1 | 3%
57 | COc1ccc(S(=O)(=O)N(CC(=O)NCCSCc2ccc(Cl)cc2)c2cc(C)cc(C)c2)cc1OC | 12%
58 | CCOC(=O)C1=C(C)N=c2s/c(=C\c3ccc(-c4ccc([N+](=O)[O-])cc4)o3)c(=O)n2C1c1ccc2c(c1)OCO2 (configuration not stated) | 41%
59 | Cc1ccc(S(=O)(=O)/N=C2/C=C(Br)C(=O)c3ccccc32)cc1 | 32%
60 | CN1C(=O)NC(=O)/C(=C/c2ccc(-c3ccc([N+](=O)[O-])cc3Cl)o2)C1=O | 55% (active)
61 | COc1ccc(C(=O)Nc2ccc(NC(=O)c3ccc(Br)cc3)cc2)cc1[N+](=O)[O-] | 59% (active)
62 | COc1ccc(C(=O)N/C(=C\c2ccc(-c3cccc([N+](=O)[O-])c3)o2)C(=O)NCc2ccncc2)cc1 | 0%
63 | Cc1ccc(N2C(=O)C3C4C=CC(O4)C3C2=O)c(C)c1 (configuration not stated) | 5%
64 | COc1ccc(CCN=C(Nc2ccccc2)SC2CC(=O)N(c3ccccc3)C2=O)cc1 (configuration not stated) | 6%
65 | CCc1c(C)sc(NC(=O)c2cccc(Br)c2)c1C(=O)OC | 16%
66 | CCC(CC)C(=O)Nc1ccc(Cl)cc1Cl | 13%
67 | CCNC(=O)/C(C#N)=C/c1ccc(O)c(OCC)c1 | 6%
68 | Cc1sc(NC(=O)c2cc(Cl)ccc2Cl)c(C#N)c1C | 4%
69 | Cc1ccc(-c2c3c([nH]c(=S)c2C#N)CCCC3)o1 | 8%
70 | O=C(O)C1CCC(c2ccccc2)CC1 (configuration not stated) | 4%
71 | O=[N+]([O-])c1ccccc1S(=O)(=O)NCCSCc1ccc(Cl)cc1 | 50% (active)
72 | O=C(N/N=C/c1coc2ccccc2c1=O)c1cc(O)cc(O)c1 | 55% (active)
73 | Cc1ccc(-c2nc3ccccc3o2)cc1NC(=O)Cc1ccccc1 | 18%
74 | CCOc1ccc(Cc2c(O)n(-c3ccccc3)c(=S)[nH]c2=O)cc1 | 18%
75 | O=C(O)CCCCCCCCCCN1C(=O)/C(=C/c2ccc(Br)cc2)SC1=S | 25%
76 | Cc1ccc2nc(-c3ccc(NC(=O)c4ccc5ccccc5c4)cc3)oc2c1 | 59% (active)
77 | O=C1NC(=S)S/C1=C/c1cc(Br)ccc1O | 24%
78 | O=C(NC(=S)Nc1ccccc1[N+](=O)[O-])c1ccc(-c2ccccc2)cc1 | 13%

Row | Structure (SMILES) | inhibition
79 | O=C1C=CC(=O)C(c2cccc(C(F)(F)F)c2)=C1 | 71% (active)
80 | CCSc1nnc(NC(=O)c2ccc(Cl)cc2)s1 | 4%
81 | O=C(Nc1ccc(Cl)c(-c2nc3ccccc3o2)c1)c1ccc(Br)cc1 | 55% (active)
82 | O=C(COc1ccccc1)Nc1ccccc1C(=O)Nc1ccc(C(=O)O)cc1 | 1%
83 | O=C1N=c2ccccc2=C1c1sc(=S)[nH]c1O | 6%
84 | Cc1ccc2oc(-c3cccc(NC(=O)c4ccc(-c5ccc([N+](=O)[O-])cc5)o4)c3C)nc2c1 | 20%
85 | CC1=C(C)CC(C(=O)Nc2ccc(Br)cc2)C(C(=O)O)C1 (configuration not stated) | 8%
86 | CCCCSc1nnc(-c2ccc(Cl)cc2Cl)o1 | 3%
87 | N=C1S/C(=C\c2ccc3c(c2)OCO3)C(=O)N1c1ccc(F)cc1 | 43%
88 | O=C(c1nn2c(C(F)(F)F)cc(-c3ccc(F)cc3)nc2c1Cl)N1CCOCC1 | 3%
89 | CC1=NN(c2nc(-c3ccc(Br)cc3)cs2)C(=O)/C1=C\c1ccc2c(c1)OCO2 | 40%
90 | CCn1c(NC(=O)c2ccc(Cl)cc2)nc2ccccc21 | 4%
91 | S=C(Nc1ccccc1)N1CCN(C(c2ccccc2)c2ccccc2)CC1 | 56% (active)
92 | CC(C)(C)C1(O)CC(C(F)(F)F)=NN1C(=O)c1ccc([N+](=O)[O-])cc1 (configuration not stated) | 18%
93 | Cc1ccc(-c2n[nH]c(=S)n2N=Cc2ccc(O)c(O)c2)cc1 | 60% (active)
94 | CCN1C(=O)c2cccc3c(NC(=O)c4cc([N+](=O)[O-])ccc4Cl)ccc1c23 | 5%
95 | O=C1/C(=C/c2ccc(O)c([N+](=O)[O-])c2)SC(=S)N1Cc1ccccc1 | 23%
96 | O=C(NCCN1CCOCC1)c1cc2nc(-c3ccc(Cl)cc3)cc(C(F)(F)F)n2n1 | 0%
97 | CCOc1ccccc1N(CC(=O)N/N=C(\C)c1cccc(NC(=O)c2ccccc2)c1)S(=O)(=O)c1ccccc1 | 5%
98 | O=C(CSc1nc2ccccc2s1)NNC(=O)NC1CCCCC1 | 0%
99 | CCC(C)c1ccc(NC(=S)NC(=O)c2ccc(OC)c(Br)c2)cc1 (configuration not stated) | 9%
100 | N#Cc1ccc(C=Nc2cc(Cl)cc(Cl)c2)cc1 | 11%
101 | O=C(Cc1ccc(Cl)cc1)Nc1ccc2oc(-c3cccc(Br)c3)nc2c1 | 49%
102 | O=C(Nc1ccccc1NC(=O)c1ccccc1)c1ccccc1 | 0%
